# In the library only some 7.5% were active in any assay of this set; here they are far more common.
# VACV Venus inh: vaccinia inhibition (Venus reporter); Vaccinia virus Venus reporter expression, fluorescence; Potency, µM (highest dose often 36.5 µM), without a hit: top-dose activity change, negative = inhibition, usual class: inhibitors; 330,000 compounds, 0.46% hits; AID 720580; calls by dose curve; tested in A549 cells; further: potency means the concentration at half of the fitted maximal effect; nearly all actives have a fitted effect of over 30% in size
# HCV inh: inhibitors of hepatitis C virus infection; Potency, µM (top dose mostly 41.8 µM), for the others: at the top dose activity change, negative = inhibition, hits mostly inhibitors; Huh7.5.1 HCVcc-Cre infection, luciferase reporter, 44 h; 340,000 compounds, 3.4% hits; AID 651820; further: potency means the concentration at half of the fitted maximal effect
#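 Seed cells (1,000/well) for 4 h; treat with compound and infect with HCVcc-Cre, moi about 0.5. Incubate 44 h, then detect luciferase activity.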
# VACV mCherry inh: vaccinia inhibition (mCherry reporter); 310,000 compounds, 0.63% hits; AID 720579; Vaccinia virus mCherry reporter infection, fluorescence; Potency, µM (top dose mostly 36.5 µM), for inactives: top-dose activity change, negative = inhibition, actives largely listed as inhibitors; calls by dose curve; tested in A549 cells; further: potency means the concentration at half of the fitted maximal effect; nearly all actives have a fitted effect of over 35% in size
# FMDV antiviral: foot and mouth disease virus antiviral activity | FMDV antiviral cell-based qHTS | Potency, µM (series often up to 57.9 µM), for the others: at the top dose activity change, negative = inhibition, actives largely listed as inhibitors | 410,000 compounds, 1.2% hits; calls by dose curve; tested in HEK293T cells; further: read-out not given here; potency means the concentration at half of the fitted maximal effect; nearly all actives have a fitted effect of over 45% in size
# HCMV antiviral: inhibitors of human cytomegalovirus. HFF cells, HCMV-luciferase reporter, 72 h; stronger effect = lower value. activity change, negative = inhibition, % at 57.5 µM. 410,000 compounds, 4.5% hits. AID 1259415; in the data active means activity change below about -60%; inconclusive means no clear call, values can overlap the other calls; inactive means above about -39%
#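 Cell-based, HFFs, 1000 cells/well, 16 h 37C; cpds in DMSO + HCMV-luc, MOI 1 PFU/cell; 72 h 37C; OneGlo luminescence after 5 min RT; norm. to buffer vs Salinomycin 10uM.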
# Giardia FBPA inh: Giardia lamblia aldolase inhibition; A8B2U2; purified Giardia FBPA; Potency, µM (highest dose often 59.6 µM), for the others: at the top dose activity, negative = inhibition, usual class: inhibitors; 290,000 compounds, 0.71% hits; AID 2451; further: potency means the concentration at half of the fitted maximal effect; nearly all actives have a fitted effect of over 55% in size
# Target sequence (A8B2U2 whole entry, looked up): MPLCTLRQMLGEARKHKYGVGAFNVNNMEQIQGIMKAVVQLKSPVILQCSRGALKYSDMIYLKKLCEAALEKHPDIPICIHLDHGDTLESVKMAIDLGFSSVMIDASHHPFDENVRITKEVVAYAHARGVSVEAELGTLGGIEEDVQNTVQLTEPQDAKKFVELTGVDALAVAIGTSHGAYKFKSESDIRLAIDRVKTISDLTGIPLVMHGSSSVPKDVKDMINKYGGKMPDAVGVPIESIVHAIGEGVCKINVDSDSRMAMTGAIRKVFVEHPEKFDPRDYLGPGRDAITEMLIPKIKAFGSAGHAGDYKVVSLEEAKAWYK
#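 Giardia FBPA (40 nM reagent) was preincubated 10 min at RT with compound (up to 57.5 uM final), then substrate plus GAPDH/TPI/NAD/arsenate coupling system with diaphorase/resazurin was added; resorufin fluorescence (525/598 nm) was read after 20 min.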
# Active calls of the source: *; i = inactive; ? = inconclusive; . = no result shown; [ ] = dose if it differs, or a comment. Unless noted, the call rests on the fitted dose curve; in most records, active means well fitted curve in the direction sought with a large enough effect; inconclusive means small, poorly fitted or top-dose-only effect, or another doubt; inactive means no such curve, though single readings can be large; an effect the other way counts as inactive or inconclusive. On the % scale 0 is the no-effect control and ±100 the full control effect.
SMILES,VACV Venus inh,HCV inh,VACV mCherry inh,FMDV antiviral,HCMV antiviral,Giardia FBPA inh
COc1ccc(-c2nnc(C3CCN(S(=O)(=O)c4cccc(Cl)c4)CC3)o2)cc1,-11%,.,-10%,-22%,-94*,.
CCOc1ccc(-c2oc3cc(Cl)ccc3c(=O)c2O)cc1OC,-24%,.,28µM*,2%,-12,.
CC1CC1C(=O)OCc1cc(=O)n2cc(Br)ccc2n1 (centres undefined),-5%,12%,-14%,-12%,-83*,12%
CC(C)c1cccc(-c2csc(C(C)(O)c3ccc(F)c(F)c3)n2)c1 (centres undefined),?,.,-3%,1%,-77*,.
Cc1nn(CC(=O)Nc2ccc3c(c2)nc(CCN2CCCCC2)n3C)c(=O)c2ccccc12,.,?,.,-23%,-63*,-2%
CCn1c(SCC(=O)Nc2ccccc2C)nc2nc3c(cc2c1=O)COC(C)(C)C3,.,10µM*,.,-15%,-6,3%
O=C(c1cccs1)N1CCCC(N2CCN(c3cccc(C(F)(F)F)c3)CC2)C1 (centres undefined),-14%,?,-27%,?,-19,.
Cn1c(SCc2cccc([N+](=O)[O-])c2)nc2c(c1=O)SCC2,-8%,?,?,28µM*,-72*,2%
O=C(NC1CCCC1)c1ccc(Cl)s1,-5%,-4%,i,-14%,-77*,.
Cn1c(=O)c2c(nc(NCc3ccco3)n2CCc2ccccc2)n(C)c1=O,?,?,.,20µM*,?,-14%
Nc1cccc(-c2c[nH]c3ncc(-c4cccnc4)cc23)c1,10µM*,0%,?,-13%,.,.
C#CCOCCOCCOCCNc1nc(N2CCN(C(=O)CCCCCCCCCCNC(=O)[C@H](CCCCN)n3cc(CCO)nn3)CC2)nc(N2CCN(C(=O)CCCCCCCCCCNC(=O)[C@H](CCCCN)n3cc(CCCC(=O)O)nn3)CC2)n1,-27%,2%,i,-21%,-8,.
C[C@H]1CN([C@@H](C)CO)C(=O)CCCn2nncc2CO[C@H]1CN(C)S(=O)(=O)c1ccc(F)cc1,-8%,.,-15%,8%,-9,.
Cc1cccc(Nc2nc(N)c([N+](=O)[O-])c(N3CCC(C)CC3)n2)c1,?,?,?,25µM*,-38,2%
CN(C)S(=O)(=O)c1cccc(NC(=O)CO/N=C(\N)c2ccccc2)c1,-14%,-29%,i,21%,-2,.
CCn1c(O)c(N=NC(=O)C(O)c2ccccc2)c2ccccc21 (centres undefined),-28%,-28%,?,4%,12,-3%
COc1ccc(S(=O)(=O)Oc2ccc3c(c2)O/C(=C\c2cccnc2)C3=O)cc1,-16%,?,i,-6%,-110*,-4%
O=[N+]([O-])c1cccc(/C=C/c2ccccn2)c1,.,13µM*,.,32%,49,-12%
O=C(COC(=O)c1cc([N+](=O)[O-])ccc1N1CCCC1)Nc1ccccc1OC(F)F,-12%,13µM*,i,?,-9,.
COc1ccc(OCC(=O)Nc2c3c(nn2-c2ccc(OC)cc2)CS(=O)(=O)C3)cc1,-13%,.,i,-24%,-36,.
COc1ccccc1-c1noc(-c2ccccc2C(=O)Nc2cccnc2)n1,.,11µM*,.,-6%,77,-9%
O=C(NC1CCCC1)c1cc(COc2ccc3ncccc3c2)on1,.,3.5µM*,.,?,.,-8%
COc1ccc(-c2cn(Cc3ccc(C(N)=O)cc3)c(-c3ccncc3)n2)cc1,-17%,1%,-10%,56%,93,.
CN(c1ccccc1)S(=O)(=O)c1ccc(Cl)nc1,-28%,-3%,?,5%,-17,0%
Cc1nc(C)c(C(=O)NCCC(c2ccccc2)c2ccccc2)o1,-19%,10µM*,i,?,?,2%
SMILES,VACV Venus inh,HCV inh,VACV mCherry inh,FMDV antiviral,HCMV antiviral,Giardia FBPA inh
Cc1ccc(S(=O)(=O)N(CC(=O)Nc2ccc(Cl)c([N+](=O)[O-])c2)C2CCCCC2)cc1,?,?,?,19%,-77*,-4%
O=C(CCn1nc(-c2ccc(Cl)cc2)c2ccccc2c1=O)NCCN1CCOCC1,-6%,-12%,-4%,3%,13,.
CCOC(=O)N1CCC(NC(=O)c2cc3c(-c4cccc(OC)c4)nn(C)c3s2)CC1,9%,?,-18%,?,-20,1%
COc1ccc(C(=O)Nc2ccc3c(c2)C(=O)c2ccccc2C3=O)cc1OC,1%,-10%,0%,3%,9,-1%
CCOC(=O)C1CCCN(S(=O)(=O)c2cc(C(=O)OC)n(C)c2)C1 (centres undefined),-8%,6.3µM*,-26%,?,-60*,13%
O=S1(=O)CCOCCCN1Cc1ccc(F)cc1,?,.,-15%,.,.,.
Cc1ccc2c(c1)C(=O)C(=O)N2Cc1ccc(OC(C)C)cc1,?,.,-23%,-9%,-76*,.
O=C(CCl)N(Cc1ccccc1)c1ccccc1,.,5µM*,.,22µM*,-98*,-1%
NS(=O)(=O)c1ccc(CCNC(=S)NC2CCCC2)cc1,-8%,9%,-2%,-5%,80,-1%
Cc1c(CC(=O)NCCc2ccccc2)c(=O)oc2c(C)c3occ(C(C)(C)C)c3cc12,-3%,.,-18%,-16%,?,.
CCOC(=O)N1CCN(C(=S)NC(=O)c2c(-c3c(Cl)cccc3Cl)noc2C)CC1,-18%,12%,-11%,-12%,-69*,5%
O=C(O)COc1ccccc1/C=N/NC(=O)CN1CCN(Cc2ccc(Cl)cc2)CC1,1%[7.34 µM],-1%,i[7.34 µM],-3%,0,1%
COc1cc(C2c3cc4c(cc3OC(NNC(N)=S)C2C)OCO4)cc(OC)c1OC (centres undefined),?,-12%,2.8µM*,-19%,-81*,.
COc1ccc(NC(=O)CC2C(=O)N(C)C(=S)N2CCc2ccccc2F)cc1 (centres undefined),-6%,?,-9%,0%,?,-6%
Cn1nccc1C(=O)NC1CCCc2c1cnn2-c1ccc(C(C)(C)C)cc1 (centres undefined),-26%,?,-5%,?,-61*,.
O=C(CCSc1ccc(Cl)cc1)c1ccco1,.,?,.,-12%,-64*,-3%
COc1cc(NS(=O)(=O)c2ccc(N/C=C(\C#N)c3nc4cc(Cl)ccc4o3)cc2)nc(OC)n1,?,-11%,.,?,-86*,-5%
CCOC(=O)[C@]12Cc3c(cc(OC)c(OC)c3OC)[C@H]1N(C(C)C)C(=O)c1ccccc12,-9%,.,-4%,?,-100*,.
Cc1onc(-c2c(Cl)cccc2Cl)c1C(=O)Nn1cnnc1,-7%,5%,.,-11%,1,3%
C/C(=N/NC(=O)CN1CCN(Cc2ccccc2Cl)CC1)c1cccnc1,.,5%,.,-18%,3,6%
Nc1nnc2c(n1)[nH]c1ccccc12,0%,.,-13%,-11%,-6,.
CC(CNCCCn1ccc(NC(=O)OCc2ccccc2)nc1=O)c1ccccc1 (centres undefined),-23%,-4%[8.37 µM],i,-14%,-13,.
Cc1ccccc1OCCn1c(=N)n(C(C)C)c2ccccc21,-12%[7.34 µM],.,-15%[7.34 µM],?,-69*,.
